High-throughput results as filed in PubChem.
Sampled rows, rich in hits. Any-hit rate of the full collection: about 7.7%.
FBPA Giardia inh = Giardia lamblia aldolase inhibition; purified Giardia FBPA; 0.71% of 290,000 active; Potency, µM (titrated, usually from 59.6 µM), for the others: at the highest dose activity, negative = inhibition, most hits filed as inhibitors; A8B2U2; AID 2451; also: potency is read from the fitted curve at half-maximal effect; nearly all actives have a fitted effect of over 55% in size
Target sequence (A8B2U2 whole entry, looked up): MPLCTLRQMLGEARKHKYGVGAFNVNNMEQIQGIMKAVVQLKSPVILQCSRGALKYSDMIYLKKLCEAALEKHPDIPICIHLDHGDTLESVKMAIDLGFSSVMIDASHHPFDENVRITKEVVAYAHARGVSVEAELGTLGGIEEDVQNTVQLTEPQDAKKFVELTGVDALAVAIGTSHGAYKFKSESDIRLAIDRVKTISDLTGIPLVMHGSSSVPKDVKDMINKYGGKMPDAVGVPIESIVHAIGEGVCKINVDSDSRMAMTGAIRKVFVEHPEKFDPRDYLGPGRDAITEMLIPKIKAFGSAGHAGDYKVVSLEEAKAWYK
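40 nM FBPA preincubated 10 min at RT with compound (up to 57.5 uM final), then substrate plus GAPDH/TPI/NAD/arsenate coupling and diaphorase/resazurin added. Fluorescence read after 20 min at RT, 525/598 nm.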
HCMV inh = inhibitors of human cytomegalovirus. HFF cells, HCMV-luciferase reporter, 72 h; stronger effect = lower value. activity change, negative = inhibition, % at 57.5 µM. 4.5% of 410,000 active. AID 1259415; in the data active = activity change below about -60%; inconclusive = no clear call, values can overlap the other calls; inactive = above about -39%
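Inhibition of viral replication was scored as loss of reporter luminescence in HFFs infected with HCMV-luciferase (MOI 1 PFU/cell) for 72 h; compounds tested at 2 doses, normalized to buffer and Salinomycin controls.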
FMDV inh = foot and mouth disease virus antiviral activity. FMDV antiviral cell-based qHTS. 1.2% of 410,000 active. Potency, µM (doses to about 57.9 µM), for the others: at the highest dose activity change, negative = inhibition, actives largely listed as inhibitors; calls by dose curve; tested in HEK293T cells; also: read-out not given here; potency is read from the fitted curve at half-maximal effect; nearly all actives have a fitted effect of over 45% in size
TbPYK inhibitor = blocks Trypanosoma brucei pyruvate kinase; Potency, µM (titrated, usually from 76.8 µM), inactives show at the highest dose activity, negative = inhibition, most hits filed as inhibitors; TbPYK enzyme, Kinase-Glo Plus ATP luminescence, 45 min; 0.12% of 410,000 active; Q57TT1; also: potency is read from the fitted curve at half-maximal effect; nearly all actives have a fitted effect of over 50% in size
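Luminescent Kinase-Glo Plus end-point after 45 min room-temperature reaction of T. brucei pyruvate kinase started with 130 uM ADP (final). Buffer TEA 50 mM pH 7.2 with KCl, MgCl2, BSA, Tween-20; titration-based qHTS with fitted concentration-effect curves.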
Sm TGR inh = inhibitors of Schistosoma mansoni thioredoxin glutathione reductase; purified TGR, DTNB reduction, TNB absorbance 405 nm; Potency, µM (series often up to 114 µM), for inactives: top-dose activity change, negative = inhibition, hits mostly inhibitors; 3% of 360,000 active; Q962Y6; also: potency is read from the fitted curve at half-maximal effect; nearly all actives have a fitted effect of over 60% in size
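First, TGR (20 nM dispensed) and NADPH were mixed with compound. Second, a 15 min room-temperature incubation followed. Third, further NADPH and then DTNB were added to start the reaction. Finally, TNB absorbance was monitored kinetically.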
RE007 growth inh = less growth of the S. pombe RE007 Vpr strain; S. pombe RE007 Vpr strain, BacTiter-Glo ATP luminescence, 24 h; Potency, µM (titrated, usually from 92.2 µM), for inactives: at the top dose activity change, negative = less growth, actives largely listed as inhibitors; 0.21% of 360,000 active; active = well fitted falling curve with a large enough effect; inconclusive = small, poorly fitted or top-dose-only effect; inactive = no such curve, though single readings can be large or run the other way; also: potency is read from the fitted curve at half-maximal effect; nearly all actives have a fitted effect of over 50% in size
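Fission yeast strain RE007, carrying one chromosomally integrated HIV-1 vpr copy, was seeded at OD 0.01 in PMG+AL medium with 23 nL pinned compound. After 24 h at 30 °C and 99% humidity, viability was read by BacTiter-Glo luminescence.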
* = called active by the depositor; ? = inconclusive; / = no result given; ! = not confirmed by another sample; [ ] = another dose, or the depositor's remark. Unless noted, calls follow the shape of the dose curve; as a rule, active = well fitted curve in the direction sought with a large enough effect; inconclusive = small, poorly fitted or top-dose-only effect, or another doubt; inactive = no such curve, though single readings can be large; an effect the other way counts as inactive or inconclusive. % is scaled to controls: 0 for no effect and ±100 for the full control effect.

SMILES	FBPA Giardia inh	HCMV inh	FMDV inh	TbPYK inhibitor	Sm TGR inh	RE007 growth inh
CCn1c(SCC(=O)Nc2nccs2)nnc1-c1ccc(S(=O)(=O)N2CCCCCC2)cc1	8%	-32	?	-3%	2%	-2%
O=C(NCc1ccccc1)c1nc(S(=O)(=O)Cc2ccc(F)cc2)ncc1Cl	/	-98*	32µM*	1%	5µM*	/
COc1cccc(CNC(=O)CSc2ccc(-c3ccccn3)nn2)c1	-22%	-32	-5%	6%	-9%	2%
CCOC(=O)Cn1c(S(=O)(=O)Cc2ccccc2Cl)nc(-c2ccccc2)c1-c1ccccc1	0%	-32	1%	-7%	7%	-4%
CCOc1ccc(C(=O)CC(NCc2cccs2)C(=O)O)cc1 (stereo not given)	-4%	10	?	-19%	6.3µM*	?
COc1ccccc1C(=O)OCc1cc(=O)n2c(C)csc2n1	/	3	52%	0%	3%	/
COC(=O)C(=C/C(C)=C/c1cccs1)C(=O)OC	3%	-26	28µM*	-1%	?	-16%
CC[C@H](C)C(C(=O)N1CCN(C(=O)OC(C)(C)C)CC1)n1cc(C(CC(C)C)NC(=O)OC(C)(C)C)nn1 (stereo not given in full)	0%	12	-29%	-4%	-3%	0%
COc1ccc(C2=CC3=C(Br)C(=O)C(C)(OC(=O)CCc4ccccc4)C(=O)C3=CO2)cc1 (stereo not given)	-4%	/	/	/	/	/
O=C(c1cn(-c2ccccc2)nc1-c1cccc(Br)c1)N1CCOCC1	-15%	-63*	4%	-8%	/	-11%
COc1ccc(CCNC(=O)CS(=O)(=O)c2cn(CC(=O)N3CCOCC3)c3ccccc23)cc1OC	?	-13	-7%	-20%	25µM*	-9%
CCOc1ccc(N2C(=O)NC(=O)/C(=C\c3ccc(N4CCCCC4)o3)C2=O)cc1	-3%	3	-11%	-2%	-35%	-17%
Cc1cccc(N(CC(=O)NCCc2ccccc2)S(=O)(=O)c2ccccc2)c1C	/	-10	-13%	-3%	1%	/
CCOc1ccccc1C(=O)NCc1ccc2c(c1)CCN2C(C)=O	/	26	42%	0%	2%	/
CC1CCN(S(=O)(=O)c2ccc(C(=O)Nc3nc4ccc(F)cc4s3)cc2)CC1	/	16	-17%	-2%	4%	/
COc1ccc(-c2ccc(/C=C(\NC(=O)c3ccccc3)C(=O)N3CCOCC3)o2)cc1	3%	-63*	-11%	3%	0%[57.1 µM]	-6%
CC(=O)Nc1ccc(NC(=O)c2c(C)nn(Cc3ccccc3)c2Cl)cc1	1%	-19	15%	2%	-7%	0%
O=C1OCC=C1NNC(=O)c1cccnc1	-17%	-35	13%	2%	40µM*	6%
COc1cc(NC(=O)Cc2c(C(=O)O)c(C)cn2C)cc(OC)c1	/	3	3%	0%	-7%	/
COC(=O)N1C(=O)[C@@](c2ccccc2)(C2CCCCC2)N1C(=O)OC	-13%	128	?	1%	13µM*	5%
O=C(O)c1cc(-c2ccco2)nn1-c1ccc(Cl)cc1	-1%	-9	5%	-21%	5µM*	10%
COc1ccccc1C(=O)Nc1c(C(=O)N(CCN(C)C)Cc2ccco2)oc2ccccc12	/	-82*!	?	0%	-4%	23%
CCOC(=O)N/N=C/c1ccccc1F	1%	56	26%	1%	-21%	-28%
COc1ccc(N2CCN(C(=O)c3cc(S(=O)(=O)N4CCC(C)CC4)cn3C)CC2)cc1	/	12	-2%	2%	-4%	/
Cc1ccc(/C=C/C(=O)O)cc1S(=O)(=O)NCCO	-1%	-11	-14%	-6%	45µM*	25%
SMILES	FBPA Giardia inh	HCMV inh	FMDV inh	TbPYK inhibitor	Sm TGR inh	RE007 growth inh
Cc1ccc(OCC(=O)Sc2ccc(C)cc2)cc1	5%	24	?	2%	18µM*	-18%
CN(C)c1ccc(/C=C/c2c([N+](=O)[O-])c(=O)n(C)c(=O)n2C)cc1	2%	-12	10%	3%	12%	6%
Cc1cc(C)cc(OC(=O)c2cc(-c3ccc4c(c3)OCCO4)on2)c1	/	12	6%	-1%	3%	/
Cc1c(P(=S)(c2ccccc2)c2ccccc2)[n+]2ccccc2n1C/C=C/c1ccccc1	/	-99*	?	4%	/	/
Oc1ccc2c3c1O[C@H]1c4[nH]c5c(c4C[C@@]4(O)[C@@H](C2)N(CC2CC2)CC[C@]314)C[C@@]1(O)[C@H]2Cc3ccc(O)c4c3[C@@]1(CCN2CC1CC1)[C@H]5O4	-7%	/	8%	/	/	/
CCc1nn(-c2ccccc2)c2nc(-c3cccc(OC)c3)c3cc(OC)c(OC)cc3c12	/	2	-11%	4%	-7%	/
Cc1ccccc1C(=O)Oc1cccc(Nc2ncnc3ccccc23)c1	/	128	16µM*	1%	/	?
CCC(C(=O)O)n1ccc2cc(S(=O)(=O)N3CCCCC3)ccc21 (stereo not given)	/	-1	-8%	-1%	-9%	/
Cc1nc(-n2[nH]c3c(c2=O)CCCC3)[nH]c(=O)c1Cc1ccccc1	-1%	-103*	?	-7%	-31%	9%
CCOc1ccccc1N(CC(=O)NCCSCc1ccco1)S(=O)(=O)c1ccccc1	1%	-15	-9%	0%	40µM*	2%
Fc1ccc(-n2c(-c3ccco3)n[nH]c2=S)cc1	-17%	-17	5%	8.9µM*	12%	12%
CCc1nnc2c3ccccc3nc(N3CCN(c4cc(Cl)ccc4C)CC3)n12	/	-5	-9%	1%	-10%	/
Cc1cccc(N2CCN(c3ncnc4onc(C)c34)CC2C)c1 (stereo not given)	/	-100*	3.2µM*	-3%	4%	/
Cc1nnc(SCc2nc3ccccc3c(=O)n2-c2ccccc2Cl)n1N	-24%	-8	/	-1%	56µM*	-5%
CC1=C(C(N)=O)C(c2ccc(F)cc2)n2nc(-c3ccc(N(C)C)cc3)nc2N1 (stereo not given)	/	5	-3%	-2%	-7%	/
COC(=O)C1=C(c2cccc(OCc3ccccc3)c2)C[C@@H]2CC[C@H]1N2C(=O)NCc1ccccc1OC	/	-88*	-7%	0%	1%	-3%
Cc1nn(C(C)c2n[nH]c(=S)n2-c2ccc(F)cc2)c(C)c1[N+](=O)[O-] (stereo not given)	4%	-22	16%	?	-20%	4%
